# Test results taken from PubChem BioAssay AID1477 (National Center for Advancing Translational Sciences (NCATS), 2009).
# Hit rate of the full screen: of about 230,000 compounds, fewer than 10 were called active. About 3% were inconclusive and are not listed. Not all results are given here. Unmarked numbers belong to inactive results. The call rests on the fitted dose curve; in most records, active means well fitted curve in the direction sought with a large enough effect; inconclusive means small, poorly fitted or top-dose-only effect, or effect the other way, or another doubt; inactive means no such curve, though single readings can be large or run the other way. Bridge positions count the residues as written; N and C are the ends. Peptide text beside a SMILES is read from it.
# Target: Runt-related transcription factor 1 (Homo sapiens) + Core-binding factor subunit beta (Homo sapiens) (UniProt Q01196+Q13951)
# Assay: qHTS Assay for Compounds Blocking the Interaction Between CBF-beta and RUNX1 for the Treatment of Acute Myeloid Leukemia; further: % of control where 0% means no effect
# Details: AlphaScreen CBFb-His/RUNX1-biotin binding, biochemical; series mostly up to 59.8 µM
# Description: NIH Chemical Genomics Center [NCGC]
# NIH Molecular Libraries Probe Production centers Network [MLPCN]
# Assay Submitter (PI): Paul Liu
# Core Binding Factor (CBF) abnormalities are associated with 20-25% of all acute myeloid leukemias (AML), of which 5-10% are further sub classified as acute myelomonocytic leukemia with eosinophilia, also known as M4Eo in the FAB classification scheme. This subtype of leukemia is usually associated with chromosome 16 inversion (p13:q22). Chromosome 16 inversion results in formation of the fusion oncogene CBFB-MYH11, which encodes the fusion protein CBF-beta-SMMHC.
# It has been hypothesized that the interference of CBF-beta and RUNX1 binding could have therapeutic implications for patients with CBF mediated leukemias. We developed a CBF-beta and RUNX1 binding assay in AlphaScreenTM format and optimized it for high throughput screening to search for inhibitors. The goal of this project is to screen MLPCN's compound collection (MLSMR) for identifying the inhibitors of the interaction between CBF-beta and RUNX1 proteins as research probes. If these probes work well in the animal models, the ultimate goal of this project is to development a new drug treatment for this disease.
# This assay can not be used to assess how apparent inhibitors interfere with protein binding, and whether inhibitors specifically bind to either protein. Disruption of this protein-protein interaction, through any mechanism, is the intended target activity.
# NCGC Assay Protocol Summary:
# Step, Parameter, Description
# (1) Reagent, 3 uL CBFb-His/RUNX1-biotin mix incubated together for 20 minutes at room temperature (30 nM each)
# (2) Compound or control, 23 nL compound stock solution
# (3) Incubation, 15 minutes at Room temperature
# (4) Reagent, 1 uL 50 ng each of beads (Nickel beads and streptavidin beads)
# (5) Incubation, 90 minutes at Room temperature
# (6) Detection, Excitation=365 nm Emission=440 nm, Envision reader in AlphaScreenTM mode
# Keywords: MLSMR, MLPCN, NIH Roadmap, qHTS, NCGC, Core binding factor, CBF, CBF-beta, Acute myeloid leukemia
# Runt-related transcription factor 1 (Homo sapiens) + Core-binding factor subunit beta (Homo sapiens), sequence (Q01196 whole entry, looked up): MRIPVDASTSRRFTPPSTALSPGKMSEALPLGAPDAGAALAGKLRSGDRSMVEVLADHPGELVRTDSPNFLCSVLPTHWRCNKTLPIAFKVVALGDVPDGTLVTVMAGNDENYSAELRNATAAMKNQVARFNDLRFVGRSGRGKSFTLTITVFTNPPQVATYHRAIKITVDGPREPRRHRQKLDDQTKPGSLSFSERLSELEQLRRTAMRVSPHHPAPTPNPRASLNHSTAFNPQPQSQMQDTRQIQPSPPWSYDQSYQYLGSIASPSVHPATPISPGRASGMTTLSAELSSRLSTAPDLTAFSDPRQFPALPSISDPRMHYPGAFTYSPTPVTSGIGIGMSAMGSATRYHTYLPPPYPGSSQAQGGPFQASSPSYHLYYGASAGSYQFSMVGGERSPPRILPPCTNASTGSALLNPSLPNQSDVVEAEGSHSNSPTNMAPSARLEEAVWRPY
# Runt-related transcription factor 1 (Homo sapiens) + Core-binding factor subunit beta (Homo sapiens), sequence (Q13951 whole entry, looked up): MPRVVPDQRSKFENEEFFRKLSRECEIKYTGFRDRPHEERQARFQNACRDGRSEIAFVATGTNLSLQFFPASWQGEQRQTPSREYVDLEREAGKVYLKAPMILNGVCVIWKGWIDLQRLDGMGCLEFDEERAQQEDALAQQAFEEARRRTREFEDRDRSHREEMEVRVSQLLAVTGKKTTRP
row,Compound,"activity, negative = inhibition"
1,CC1CN(c2nc(-c3ccccc3)nnc2-c2ccccc2)CC(C)O1 (stereo unspecified),inactive
2,CCOCCCNCc1ccc(OCc2ccc(F)cc2)c(OC)c1,inactive
3,O=C(NCc1ccco1)c1ccc(NS(=O)(=O)c2cccc([N+](=O)[O-])c2)cc1,inactive
4,COc1cc(OC)c2c(c1C(CCN1CCCCC1)c1ccc(N(C)C)cc1)OC(=O)CC2c1ccc(N(C)C)cc1 (stereo unspecified),inactive
5,O=C(NCC1CCCO1)c1ccccc1-c1nc(-c2ccccc2Cl)no1 (stereo unspecified),inactive
6,COc1ccc(CCNC(=O)CSc2nc(-c3ccc(OC)c(OC)c3)ccc2C#N)cc1,inactive
7,COc1ccc(C[C@H](C(=O)O)N2C(=O)c3ccc(C(=O)O)cc3C2=O)cc1,inactive
8,O=C(N/N=C/c1ccc(Cl)cc1)c1nc2ccc([N+](=O)[O-])cc2c(=O)[nH]1,inactive
9,COc1ccc(-c2ccc(OC)c(C3C4C=CCC(C)C4C(=O)N3Cc3ccccc3)c2)cc1C (stereo unspecified),inactive
10,O=S(O)S(=O)(=O)O,inactive
11,CCN(CC)N=Nc1cccc(NC(C)=O)c1,inactive
12,Cc1cc(N(C)C)nc(Cl)n1,inactive
13,CN(C)C(=O)c1ccc2c(c1)C1C3CCC(C3)C1C(c1ccccc1)N2 (stereo unspecified),inactive
14,COC(=O)c1c(C)oc(C)c1S(=O)(=O)Nc1ccc(C(C)C)cc1,inactive
15,O=C(/C=C/c1ccc2c(c1)OCO2)NCc1cn2cc(Cl)ccc2n1,inactive
16,C=CCCC(=O)Nc1nc(C)c(-c2csc(Nc3ccc(Cl)cc3)n2)s1,inactive
17,COc1ccc2[nH]c3c(C)c4cc[n+](C)cc4c(C)c3c2c1,inactive
18,CCCCCCCC1=Cc2ccc(F)cc2C(C(C(=O)OC)C(=O)OC)N1C(=O)OC (stereo unspecified),inactive
19,CCOC(OCC)OCC,inactive
20,Cc1ccc(-c2nnc(-n3nnc4ccccc43)c3ccccc23)cc1,inactive
21,COc1ccc(C2CC(O)(c3ccccc3)Oc3cc(C)cc(C)c32)cc1 (stereo unspecified),inactive

row,Compound,"activity, negative = inhibition"
1,CC(=O)Nc1ccc(S(=O)(=O)N2N=NC3C2C2CC4C3(CN(C(=O)OC(C)(C)C)S4(=O)=O)O2)cc1 (stereo unspecified),inactive
2,C=C1CCN(C(CC(C)C)C(=O)NCc2cc(OC)c(OC)c(OC)c2)S(=O)(=O)c2ccccc21 (stereo unspecified),inactive
3,COc1cc(NC(=S)N2CCCC(C)C2)c(OC)cc1Cl (stereo unspecified),inactive
4,COC(=O)CCc1ccccc1S(=O)(=O)N(CCC(=O)OC)Cc1ccccc1,inactive
5,OC1CCCN(c2ncnc3c2nnn3Cc2c(F)cccc2Cl)C1 (stereo unspecified),inactive
6,COc1ccc(CN2CCC(=O)c3ccccc3S2(=O)=O)cc1,inactive
7,COc1ccc(C2/C=C\CN(Cc3ccco3)C(C)C(=O)N2Cc2ccc(F)cc2)cc1 (stereo unspecified),inactive
8,CCCCc1nn(-c2ccccc2C(F)(F)F)c(=O)n1Cc1ccc(-c2ccccc2S(=O)(=O)NC(=O)c2sccc2C)cc1,inactive
9,O=c1[nH]nc(SCCS(=O)(=O)c2ccc(F)cc2)n1-c1ccccc1C(F)(F)F,inactive
10,O=C(O)c1ccc(NS(=O)(=O)c2ccc3c(c2)C(=O)c2cc(S(=O)(=O)Nc4ccc(C(=O)O)cc4)ccc2-3)cc1,inactive
11,COc1ccc(N)c(OC)c1,inactive
12,COc1ccc(NC(=O)C2C3C=CC(C3)C2C(=O)NCc2ccccn2)c(OC)c1 (stereo unspecified),inactive
13,COc1cccc(OC)c1C(=O)NC(=S)Nc1ccc(N2CCOCC2)c(Cl)c1,inactive
14,Cn1c(=O)c2c(-c3cccc(Br)c3)c(C#N)c(N)nc2n(C)c1=O,inactive
15,O=C(NCC1CC1)C1(C(F)(F)F)C/C(=C\CCO)CCCO1 (stereo unspecified),inactive
16,CCN(CC)/[N+]([O-])=N/Oc1cc(O/[N+]([O-])=N/N2CCCC2CO)c([N+](=O)[O-])cc1[N+](=O)[O-] (stereo unspecified),inactive
17,CC[C@H](C)[C@H](NC(=O)[C@H](CCCNC(=N)N)NC(=O)[C@H](CCCNC(=N)N)NC(=O)[C@H](CC(C)C)NC(=O)[C@H](Cc1ccccc1)NC(=O)CNC(=O)CNC(=O)[C@@H](N)Cc1ccc(O)cc1)C(=O)N[C@@H](CCCNC(=N)N)C(=O)N1CCC[C@H]1C(=O)N[C@@H](CCCCN)C(=O)N[C@@H](CC(C)C)C(=O)N[C@@H](CCCCN)C(=O)N[C@@H](Cc1c[nH]c2ccccc12)C(=O)N[C@@H](CC(=O)O)C(=O)N[C@@H](CC(N)=O)C(=O)N[C@@H](CCC(N)=O)C(=O)O,inactive
18,COC(=O)c1ccccc1N=Nc1c(C)[nH][nH]c1=O,inactive
19,O=C(NCc1ccccc1)C1=C[C@@H](C2CCCCC2)C[C@@H](OCc2ccc(CO)cc2)O1,inactive
20,COc1ccc(N(CC(=O)NC2CCCCC2)C(=O)CNC(=O)c2ccco2)c(OC)c1,inactive
21,CSc1ccccc1N1CCN(CCCCCC(=O)NC2CCCc3ccccc32)CC1 (stereo unspecified),inactive

row,Compound,"activity, negative = inhibition"
1,CC1=C2[C@@H](O)[C@H]([C@@H](C)C(=O)NCCC(C)C)CC[C@@]2(C)C=CC1=O,inactive
2,Cc1cccn2c(CN(C)C3CCCc4ccccc43)c(C(=O)N3CCOCC3)nc12 (stereo unspecified),inactive
3,COc1ccc(-c2ccc(C3C4C=CCCC4(C)C(=O)N3Cc3ccccc3)c(F)c2)cc1OC (stereo unspecified),inactive
4,CCCOC(=O)c1c(NC(=O)c2cnn3c2NC(c2ccccc2)CC3C(F)(F)F)sc2c1CCCC2 (stereo unspecified),inactive
5,COc1ccc(OC)c(C2C3=C(N=c4s/c(=C\c5cccc(O)c5)c(=O)n42)c2ccccc2CC3)c1 (stereo unspecified),inactive
6,Cc1cc(-c2nnc(CCC(=O)NC(c3ccccc3)c3ccccc3)o2)no1,inactive
7,CCCN1CCC(=O)N(C(CSc2ccc(OC)cc2)Cc2ccccc2)CC1 (stereo unspecified),inactive
8,Cc1noc(C)c1-c1ccc2ncnc(NC(C)c3ccco3)c2c1 (stereo unspecified),inactive
9,O=C(CNC1CCCCC1)NCC1(c2ccccc2)CCCC1,inactive
10,Nc1nc(NC(=O)/C=C/c2ccc(F)cc2)nn1-c1ccccc1,inactive
11,CC(Nc1nc(N2CCOCC2)nc2ccccc12)c1ccccc1 (stereo unspecified),inactive
12,COc1ccc(C2=Nn3c(nnc3-c3ccccc3O)SC2)cc1,inactive
13,O=C(O)C1CC=CC2CCN(C3CCCCC3)C(=O)C21 (stereo unspecified),inactive
14,Cc1ccc(CN(Cc2cccnc2)C(=S)Nc2cc(Cl)ccc2C)cc1,inactive
15,O=C(NCc1ccccn1)[C@]1(C(F)(F)F)C[C@H](CCc2ccccc2)CCCO1,inactive
16,Cc1ccc(SCC(CC(C)C)N2CCN(CCc3ccccc3)CCC2=O)cc1 (stereo unspecified),inactive
17,O=C(CC1NCCc2ccccc21)Nc1cccc(Cl)c1 (stereo unspecified),inactive
18,CCOC(=O)c1ccccc1N1C(=O)C2Sc3[nH]c(=O)sc3C(/C=C/c3ccccc3)C2C1=O (stereo unspecified),inactive
19,CCOC(=O)c1cc2c(=O)[nH]c(C(Cl)(Cl)Cl)nc2o1,inactive
20,C[C@@H](O)[C@@H]1NC(=O)[C@H](CCCCN)NC(=O)[C@H](Cc2c[nH]c3ccccc23)NC(=O)[C@H](Cc2ccccc2)NC(=O)[C@H](Cc2ccccc2)NC(=O)[C@H](CC(N)=O)NC(=O)[C@H](CCCCN)NC(=O)[C@@H](NC(=O)[C@@H]2CCCN2)CSSC[C@@H](C(=O)N[C@@H](CCCCN)C(=O)O)NC(=O)[C@H](CO)NC(=O)[C@H](CO)NC(=O)[C@H](Cc2ccccc2)NC1=O (H-PCKNFFWKTFSSCK-OH; disulfide 2-13),inactive
21,O=C1C2C(c3ccccc3)CC=CC2C(c2ccoc2)N1Cc1ccccc1 (stereo unspecified),inactive

row,Compound,"activity, negative = inhibition"
1,COCCCn1c(SCc2cccc(OC)c2)nc2cc(OC)c(OC)cc2c1=N,inactive
2,C=C1/C(=C\C=C2\CCCC3(C)C2CCC3C(C)/C=C/C(O)C2CC2)CC(O)CC1O (stereo unspecified),inactive
3,CCOC(=O)C(C)Oc1cccc2c(=O)n(CC(=O)NCCc3ccc(OC)c(OC)c3)ccc12 (stereo unspecified),2.24% [at 2.36 µM]
4,COc1ccc(C(=O)C2CCCN(Cc3cccn3-c3ccccn3)C2)c(C)c1 (stereo unspecified),inactive
5,ONC(=Nc1ccc(Cl)cc1)c1ccccc1Cl,inactive
6,COc1cc(CN2CCN(Cc3ccc(C)cc3)CC2)c([N+](=O)[O-])cc1OC,inactive
7,C=C/C1=C/Cc2ccccc2[C@H](C[N+](=O)[O-])C(C(=O)OC)(C(=O)OC)C1,inactive
8,COC(=O)c1c(NC(=O)CN2C(=O)NC(CCc3ccccc3)C2=O)sc2c1CCCCC2 (stereo unspecified),inactive
9,CC(C)(C)NCCCOc1ccc(Cl)cc1C(C)(C)C,inactive
10,CCCNC(=O)OC[C@H]1O[C@H](CCO/N=C/[C@@H](NS(=O)(=O)c2ccc(C)cc2)[C@H](C)/C=C/CC(=O)OC)C=C[C@@H]1Oc1ccc(OC)cc1,-0.295% [at 2.36 µM]
11,C/C=C/c1ccc(OCCCCN2CCC(C)CC2)c(OC)c1,inactive
12,Cc1cccc(N2CCC(NCc3c(C(=O)N4CCCCC4)nc4c(C)cccn34)CC2)c1,inactive
13,CC1(C)CC(CNCCC(c2ccc(F)cc2)c2ccco2)CCO1 (stereo unspecified),inactive
14,Fc1ccc(Cl)cc1-c1nc(Nc2ccncc2)c2nccnc2n1,inactive
15,CCOc1ccc2sc(NS(=O)(=O)c3ccc(N)cc3)nc2c1,inactive
16,CCc1ccc(CN(C)C(=O)CCc2nnc(-c3ccc(-c4ccccc4)cc3)o2)nc1,inactive
17,CCOC(=O)C1(CCOc2ccccc2)CCN(C(=O)c2cncs2)CC1,inactive
18,COc1ccc(C(CC(=O)N2CCN(c3ccccc3)CC2)c2c(O)cc(OC)cc2OC)cc1 (stereo unspecified),inactive
